For eight molecules, growth results are on record in PubChem BioAssay (NCI).

This is part of a sample that, as a whole, favours compounds with a hit. Of some 83,000 tested, about 20% had one in any assay.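 Method: cells in 96-well plates; compound added at one concentration; 48 h incubation; percent growth measured; values under 10 scored active.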 Unmarked numbers belong to inactive results. Calls of active or inactive are those of the source.

Holding throughout (assay): NCI-60 one-dose screen, 48 h (100 = growth as untreated, 0 = no growth, -100 = all killed)
Common to all, as to conditions: 10 µM unless noted

Experiment [1] has as its system HCT-15 colon.
Experiment [2] has as its system HT29 colon.
Experiment [3] deals with SNB-75 CNS.
Experiment [4] deals with SNB-19 CNS.
Experiment [5] concerns U251 CNS.
Experiment [6] concerns PC-3 prostate.
Experiment [7] relates to SK-MEL-5 melanoma.
In experiment [8] the test system is UACC-62 melanoma.
Experiment [9] has as its system LOX IMVI melanoma.
For experiment [10], the system named is SK-MEL-28 melanoma.
For experiment [11], the system named is SK-MEL-2 melanoma.
The test system of experiment [12] is EKVX NSCLC.
Experiment [13] concerns SN12C renal.
Experiment [14] has as its system UO-31 renal.
For experiment [15], the system named is TK-10 renal.
Experiment [16] concerns ACHN renal.
Experiment [17] deals with CAKI-1 renal.
Experiment [18] deals with CCRF-CEM leukemia.
Experiment [19] has as its system MOLT-4 leukemia.
The subject of experiment [20] is A498 renal.

Take `COC(=O)c1c2c(c(C)[n+]([O-])c1C)C(=O)C=C(NCc1ccc(F)c(Cl)c1)C2=O`: the growth in experiment [1] was -70.4% (active); in [2], 3.68% (active); in experiment [3], -96.9% (active); in experiment [4], -48.5% (active); in [5] it was -21.7% (active); in [6], -1.13% (active). The growth in experiment [7] is -97.7% (active); in experiment [8] it was -70.8% (active); in experiment [9], -64.5% (active); in experiment [10], -11.8% (active); in experiment [11], -42.8% (active); in [12], -63.3% (active). In addition, the growth was -85.7% (active) in experiment [13]; -49.5% (active) in [14]; 21.2% in experiment [15]; -38.4% (active) in experiment [16]; -16.1% (active) in experiment [17]; -2.7% (active) in experiment [18]. Further, the growth in [19] is -35.6% (active).
As to `COc1cc(Cn2cc(F)c(=O)[nH]c2=O)cc(OC)c1`, the growth in experiment [1] is 103% [50 µM]; in experiment [2] it was 110% [50 µM]; in experiment [3], 91.2% [50 µM]; in [4], 101% [50 µM]; in [5], 106% [50 µM]; in [6], 101% [50 µM]. The growth is 103% [50 µM] in experiment [7]; 97.5% [50 µM] in experiment [8]; 86.2% [50 µM] in experiment [9]; 109% [50 µM] in [10]; 114% [50 µM] in experiment [11]; 98.6% [50 µM] in experiment [12]. For the same molecule, the growth in [13] was 98.9% [50 µM]; in [14], 75.3% [50 µM]; in experiment [16], 101% [50 µM]; in [17], 92.9% [50 µM]; in experiment [20], 98.2% [50 µM]; in experiment [18] it was 103% [50 µM]. Moreover, the growth in experiment [19] is 103% [50 µM].
Turning to `COc1ccc(C2=NOC(CC(=O)N(CCO)CCO)C2)cc1OC1CCCC1` (configuration not stated), the growth was 98.6% in experiment [1]; 110% in experiment [2]; 86.5% in experiment [3]; 97% in experiment [4]; 97.5% in [5]; 95.5% in experiment [6]. Moreover, the growth in experiment [7] was 94.1%; in [8], 100%; in [9], 103%; in [10], 119%; in [11], 106%; in experiment [12], 91.5%. Besides, the growth in [13] was 104%; in experiment [14] it was 88.3%; in experiment [15], 98.9%; in [16], 104%; in experiment [17], 99.5%; in experiment [18], 112%. For the same molecule, the growth in experiment [19] was 125%.
For `O=C1/C(=C/c2ccc(Oc3ccccc3)cc2)N=C(c2ccccc2)N1CCc1cccs1`, the growth in experiment [1] was 92.4%; in experiment [2], 35%; in [3], 63.2%; in [4] it was 89%; in experiment [5], 93.9%; in experiment [6], 62.1%. The growth in experiment [7] was 95.2%; in [8], 72%; in [9], 62.1%; in experiment [10] it was 94%; in [11] it was 75.5%; in [12], 95.7%. Moreover, the growth in [13] is 91.3%; in [14], 67.6%; in experiment [16], 96.1%; in [17], 67.9%; in experiment [20], 59.7%; in experiment [18], 79.1%. In experiment [19], the growth is 62.8%.
On to `CN(C)c1ccc(/C=C(\C#N)c2cc3ccccc3n2C)cc1`, for which the growth is 20.6% in [1]; 10.3% in experiment [2]; 20.8% in experiment [3]; 31% in experiment [4]; 19.4% in experiment [5]; 34.4% in experiment [6]. The growth is 19.3% in experiment [7]; 38.5% in experiment [8]; 31.5% in [9]; 67.2% in experiment [10]; 54.7% in experiment [11]; 41.6% in [12]. For the same molecule, the growth was 38.7% in experiment [13]; 51.7% in experiment [14]; 38.9% in experiment [16]; 30.7% in experiment [17]; -9.38% (active) in experiment [20]; 19.1% in [18]. Also, in [19], the growth was 21.6%.
In the case of `O=c1[nH]c(=O)n(Cc2ccc(F)cc2)cc1F`, the growth in experiment [1] is 99.5% [50 µM]; in [2], 114% [50 µM]; in experiment [3], 104% [50 µM]; in experiment [4], 100% [50 µM]; in [5], 98.7% [50 µM]; in [6], 107% [50 µM]. Besides, the growth in experiment [7] is 104% [50 µM]; in [8] it was 101% [50 µM]; in [9], 96.4% [50 µM]; in experiment [10], 109% [50 µM]; in [11], 111% [50 µM]; in experiment [12], 105% [50 µM]. The growth in [13] is 99.8% [50 µM]; in experiment [14] it was 89.4% [50 µM]; in experiment [16], 105% [50 µM]; in experiment [17], 95.3% [50 µM]; in experiment [20], 92.1% [50 µM]; in experiment [18], 104% [50 µM]. The growth in [19] is 96% [50 µM].
As to `CN1CCN(CCCn2c3c(sc4ncccc43)c(=O)n3nnc(-c4ccccc4)c23)CC1`, the growth in experiment [1] was -40.1% (active); in experiment [2] it was -46.2% (active); in experiment [3], 73.8%; in experiment [4] it was 5.98% (active); in experiment [5], -80.8% (active); in experiment [6], -3.82% (active). For the same molecule, the growth in experiment [7] is -98% (active); in [8], 91%; in experiment [9], -96% (active); in experiment [10], 111%; in [11] it was 99.3%; in experiment [12], 97.2%. In addition, the growth is 75.2% in experiment [13]; -90.8% (active) in experiment [14]; -73.3% (active) in [15]; 97.7% in experiment [17]; 150% in experiment [20]; -20.6% (active) in experiment [18]. For the same molecule, in experiment [19], the growth was -35% (active).
As to `COc1cc2cc(Oc3ccc(NC(=O)Nc4ccc(Cl)c(C(F)(F)F)c4)cc3)c(C)nc2cc1OCCN1CCCCC1`, the growth in [1] was -81.8% (active); in experiment [2] it was -68% (active); in [3], -57.9% (active); in experiment [4], -51.7% (active); in [5], -76.4% (active); in experiment [6], -55.3% (active). The growth is -76.1% (active) in [7]; 72.6% in experiment [8]; -97.1% (active) in [9]; -86% (active) in experiment [10]; 95.3% in experiment [11]; 15.8% in [12]. For the same molecule, the growth is -84.7% (active) in [13]; -90.1% (active) in experiment [14]; -100% (active) in experiment [16]; 15.4% in [17]; 64.2% in experiment [20]; 3.86% (active) in experiment [18]. In addition, the growth in experiment [19] was -37.2% (active).
